# Compound activity (PubChem)
# Most compounds without a hit are left out; they make up all but 5.7% or so of the library.
# ssDAF-12 act: S. stercoralis DAF-12 nuclear receptor activators, primary screen, cell-based, luminescence, HEK293, GRIP1 co-expression, lit1-tk-luc. Nuclear hormone receptor DAF-12 (Strongyloides stercoralis). HEK293 ssDAF-12/GRIP1 lit1-tk-luc reporter; % of 3 µM dafachronic acid response. activation, % at 6.8 µM. 1% of 370,000 active. AID 652126, 2013;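 active = activation above the mean over all tested compounds plus 3 SD, cut at about 0.9% in these data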;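 note: 0% = DMSO-only wells and 100% = 3 µM delta7-dafachronic acid wells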
# DAX1 inh-1: DAX1 (NR0B1) inhibitors on StAR promoter, primary screen, cell-based, luminescence, SF-1 (NR5A1), full-length DAX-1. HEK293T StAR-luciferase reporter, SF-1/DAX-1 repression relief. inhibition, % at 6.8 µM. 1.1% of 370,000 active. AID 652010, 2013;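 active = inhibition above the mean over all tested compounds plus 3 SD, cut at about 3.6% in these data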;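 note: 0% = DAX-1 cells with DMSO and 100% = cells lacking DAX-1 with DMSO; higher inhibition means more luminescence from relief of DAX-1 repression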
# hgDAF-12 ag: H. glycines DAF-12 receptor agonists, primary screen, cell-based, luminescence, HEK293, GAL4 fusion, UAS-luciferase. Nuclear hormone receptor DAF-12 (Heterodera glycines), GAL4 fusion. activation, % at 6.8 µM. 1.8% of 370,000 active. HEK293 GAL4-hgDAF12 UAS-luciferase reporter, agonist luminescence; normalized to butyrate control. AID 687014, 2013;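 active = activation above a cutoff set at the mean of all screened compounds plus 3 SD, cut at about 10% in these data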;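 note: 0% = DMSO wells and 100% = sodium butyrate wells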
# AHR activator: AHR activators, primary screen, cell-based, luminescence, luciferase reporter, human; AHR-responsive luciferase reporter cells; activation, % at 5 µM; 2.5% of 320,000 active; in the data active = activation above about 47%;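 note: 0% = vehicle wells and 100% = reference agonist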
# DAX1 inh-2: DAX1 (NR0B1) inhibitors, primary screen, cell-based, HEK293, Gal4-DAX1, luciferase luminescence | Nuclear receptor subfamily 0 group B member 1 (Homo sapiens), P51843 | HEK293 Gal4-DAX1 luciferase reporter | inhibition, % at 6.75 µM | 0.99% of 340,000 active;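 active = inhibition above the mean over all tested compounds plus 3 SD, cut at about 4.2% in these data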;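 note: 0% = DAX1-transfected cells with DMSO and 100% = empty-vector control cells with DMSO; inhibition shows as a rise in luminescence from relieved DAX1 repression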
# Target sequence (P51843 207-470 limits assumed): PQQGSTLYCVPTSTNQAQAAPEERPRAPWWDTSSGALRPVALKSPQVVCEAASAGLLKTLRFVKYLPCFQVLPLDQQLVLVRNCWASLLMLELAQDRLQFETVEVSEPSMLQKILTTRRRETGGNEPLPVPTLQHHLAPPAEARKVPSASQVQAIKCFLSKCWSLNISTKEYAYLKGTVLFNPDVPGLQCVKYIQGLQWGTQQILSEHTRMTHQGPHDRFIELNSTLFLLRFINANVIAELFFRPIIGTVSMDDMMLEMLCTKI
# hcDAF-12 act: H. contortus DAF-12 nuclear receptor activators, primary screen, cell-based, luminescence, HEK293, lit1-tk-luc reporter. AID 652067, 2013. 1.4% of 370,000 active. activation, % at 6.8 µM. HEK293 hcDAF-12 lit1-tk-luc reporter; 0% DMSO, 100% Δ7-dafachronic acid;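 active = activation above the mean of all tested compounds plus 3 SD, cut at about 5.5% in these data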;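 note: 100% = response to 3 µM Δ7-dafachronic acid high control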
# Active calls of the source: *; nt = not tested or not shown.
SMILES,ssDAF-12 act,DAX1 inh-1,hgDAF-12 ag,AHR activator,DAX1 inh-2,hcDAF-12 act
COc1ccc(Nc2nc(N)nc(SCc3nnc(C)s3)n2)cc1,-1,1,3,56*,2,0
O=C(Nc1ccc2c(c1)OCO2)Oc1ccccc1,-1,1,7,88*,2,1
ClC(/C=N/n1cnnc1)=C/c1ccccc1,-1,0,0,0,-1,0
O=S(=O)(Nc1cccc2ccccc12)c1cccs1,-1,0,0,25,1,6.1*
Cn1c(CNc2ccccc2F)nc2ccccc21,0,nt,11*,nt,nt,5
COc1ccccc1C(=O)NCC(=O)Nc1ccc2c(c1)OCO2,-1,0,-1,nt,0,-2
Cc1csc(SCC(=O)Nc2nccs2)n1,0,1,1,10,1,1
CCc1cc2ccc(C)cc2nc1SCC(=O)N1CCN(C(=O)c2ccco2)CC1,-1,-1,-3,52*,-1,-1
COc1ccc(NC(=O)c2ccco2)cc1NC(=O)c1ccc(Br)o1,-2,-1,-1,58*,-2,-3
CCn1c(C)csc1=NC(=O)c1ccccc1,-1,1,2,61*,0,1
O=C(N/N=C/c1cc([N+](=O)[O-])ccc1O)c1ccc2c(c1)OCCO2,-2,0,1,3,-1,-1
O=C(Cn1nc(C(=O)O)c2ccccc2c1=O)Nc1ccc(Br)cc1,1.1*,0,-3,23,-1,1
NC(=S)Nc1ccc(Cl)cc1Cl,-1,0,1,-1,0,-1
COC(=O)CCc1c(C)c(C(=O)c2ccc(F)cc2)c2ccccn12,-2,-1,-7,4,0,-1
COc1ccc(-c2cc3nc(C)cc(-c4ccc(OC)cc4)n3n2)cc1,0,0,2,24,2,1
Cc1nc(NC(=O)c2ccccc2)sc1-c1csc(Nc2ccc(Cl)cc2)n1,nt,nt,nt,59*,nt,nt
Cc1ccc(NC(=O)c2cc(=O)[nH]c3ccccc23)cc1,-1,0,0,76*,0,1
C=CCn1cnc2c(nnn2-c2ccc(Cl)cc2)c1=O,-2,-1,3,84*,1,1
COC(=O)c1cc(N=Cc2c(O)c3ccccc3oc2=O)cc(C(=O)OC)c1,nt,nt,nt,2,9.2*,nt
C/C(Cc1ccccc1)=N/NC(=O)CNC(=O)C(c1ccccc1)c1ccccc1,0,0,0,1,0,6.0*
O=C(Nc1ccccc1C(=O)NCCc1ccccc1)c1cnccn1,0,1,6,61*,0,3
O=C(Cn1nc(-c2ccccc2F)ccc1=O)Nc1ccc(S(=O)(=O)N2CCCCCC2)cc1,-1,0,-3,7,6.6*,0
COc1ccc(NC(=O)C2Cc3cc(S(=O)(=O)N4CCCCC4)ccc3N2C(C)=O)cc1Cl (configuration not stated),-1,0,-1,6,-1,-2
COc1ccccc1C(=O)Nc1nnc([C@@H]2C[C@H](O)[C@@H](CO)O2)s1,-1,0,0,nt,nt,1
Cn1cc(C=C2C(=O)CC(C)(C)CC2=O)c2ccccc21,1.3*,0,2,28,-2,1
SMILES,ssDAF-12 act,DAX1 inh-1,hgDAF-12 ag,AHR activator,DAX1 inh-2,hcDAF-12 act
Cc1nn(-c2ccccc2)c(Cl)c1/C=N/NC(=O)c1ccc(CNc2ccccc2)o1,-2,0,2,-1,0,1
CC(=O)c1ccc(NC(=S)N2CCN(CCO)CC2)cc1,-1,0,0,3,4.8*,-1
O=C(CSc1ccc(-c2nc3ccccc3[nH]2)cn1)Nc1ccc(S(=O)(=O)N2CCCC2)cc1,-1,0,0,4,0,1
COc1cc(NC(=O)C2=C(C)OCCS2)c(Cl)cc1C(=O)NCCN(C)C,-1,0,-1,1,-1,1
CN1CCN(c2ccc(CNS(=O)(=O)Cc3cccc(C(F)(F)F)c3)cc2)CC1,-2,-2,-6,-2,nt,-3
CCn1c(=O)c2cc(C(=O)N3CCN(C)CC3)sc2c2ccccc21,0,0,-3,37,-1,-1
O=C(Cc1nnc(NC(=O)c2ccccc2)s1)N/N=C/c1cccc(O)c1,-1,0,1,9,0,-1
COc1ccc(CCN2CCCC(CN(C)C(=O)c3cc(C)oc3C)C2)cc1 (configuration not stated),1,2,11*,2,1,4
O=C(COC(=O)c1cnccn1)Nc1ccc2c(c1)OCO2,-1,0,1,1,2,0
CC(=O)N1N=C(c2ccc(C)cc2)OC1c1ccc(C(C)C)cc1 (configuration not stated),-1,1,4,11,4.5*,1
O=C(CSc1nc2ncc(Cl)cc2[nH]1)c1c[nH]c2ccccc12,-1,0,0,60*,2,2
COC(=O)c1sccc1NC(=O)c1ccc(C)cc1,0,0,2,28,1,3
O=C(NCCC1=CCCCC1)c1ccc(CN2CCOCC2)cc1,0.9*,2,7,7,3,5
OCCCNc1nc(-c2ccc(Cl)cc2)nnc1-c1ccccc1,-1,1,4,64*,-1,-1
Cc1cc(Nc2ccc(F)c(Cl)c2)n2ncnc2n1,-1,0,2,4,4.5*,-3
FC(F)(F)c1ccc(Cl)c(CN2CCN(c3ncc(Cc4ccccc4)cn3)CC2)c1,-1,0,1,nt,nt,-2
CCCCn1nnnc1SCC(=O)Nc1ccc(N(C)C)cc1,0,0,0,71*,-2,-1
NC(=O)CSc1nc(C2CC2)nc2sc3c(c12)CCCC3,-1,1,12*,4,5.6*,2
